Source: PubChem BioAssay (NCI)
About 83,000 compounds went through this panel and 20% of them were active in at least one assay; those are over-represented in the sample as a whole.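 Growth was measured after 48 h exposure to one concentration of compound in 96-well plates. Values under 10 count as active.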 The source made the active and inactive calls.

Tests used:
Experiment in all cases: NCI-60 one-dose screen, 48 h (100 = growth as untreated, 0 = no growth, -100 = all killed)
Conditions in all cases: 10 µM unless noted
[1] = tested on: SR leukemia
[2] = tested on: RPMI-8226 leukemia
[3] = tested on: OVCAR-8 ovarian
[4] = tested on: OVCAR-5 ovarian
[5] = tested on: OVCAR-4 ovarian
[6] = tested on: SK-OV-3 ovarian
[7] = tested on: IGROV1 ovarian
[8] = tested on: OVCAR-3 ovarian
[9] = tested on: HS 578T breast
[10] = tested on: NCI/ADR-RES ovarian
[11] = tested on: T-47D breast
[12] = tested on: BT-549 breast
[13] = tested on: MDA-MB-435 melanoma
[14] = tested on: SW-620 colon
[15] = tested on: MCF7 breast
[16] = tested on: HCT-116 colon
[17] = tested on: HCC-2998 colon
[18] = tested on: KM12 colon

Measured: growth

Cc1ccc(NC(=O)Cn2cc(CN3CCN(c4ccnc5cc(Cl)ccc45)CC3)nn2)cc1
inactive: [1] 60.2% | [2] 64.7% | [3] 89.8% | [4] 95.5% | [5] 76.6% | [6] 68.4% | [7] 91.1% | [8] 91.3% | [9] 83.2% | [10] 89.1% | [11] 86.5% | [12] 81.5% | [13] 94.5% | [14] 88.6% | [15] 79.4% | [16] 96.9% | [17] 97.3% | [18] 85.8%

N=C(N)c1ccc(-c2ccc(-c3ccccc3)o2)cc1
active: [1] -29.3% | [2] -36.7% | [3] -59.3% | [4] -10.9% | [5] -4.49% | [6] -18.3% | [7] -25.7% | [8] -38.4% | [9] -18.1% | [10] -5.17% | [11] -46% | [13] -91.2% | [14] -75.7% | [15] -57.2% | [16] -100% | [17] -74.5% | [18] -80.3%
inactive: [12] 40.8%

O=C(Nc1ccc(OS(=O)(=O)c2ccc(F)cc2)cc1)C1CCCCCC1
inactive: [1] 70.2% | [2] 78% | [3] 93.2% | [4] 99.7% | [5] 98.5% | [6] 97.5% | [7] 118% | [8] 96.1% | [9] 82.4% | [10] 82.1% | [11] 81.4% | [12] 80.5% | [13] 97.3% | [14] 88.9% | [15] 92.1% | [16] 84.5% | [17] 78.9% | [18] 70.3%
